Screens deposited in PubChem BioAssay by National Center for Advancing Translational Sciences (NCATS).
A selection: hits, their analogues and other compounds. The true share with any hit is near 3%.
Tau fibril ThT = blocks human tau fibril formation measured by thioflavin T; 2.1% of 270,000 active; recombinant tau K18 P301L, heparin-induced fibrillization, ThT fluorescence; Potency, µM (highest dose often 57.4 µM), most hits filed as inhibitors; also: nearly all actives have a fitted effect of over 55% in size
Target sequence (P10636 561-689 P618L limits assumed): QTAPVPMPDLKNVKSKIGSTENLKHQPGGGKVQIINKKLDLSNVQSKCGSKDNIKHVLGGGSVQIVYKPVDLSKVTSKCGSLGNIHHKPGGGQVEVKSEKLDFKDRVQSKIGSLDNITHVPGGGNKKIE
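ThT emission at 510 nm, taken 1 hr after adding 30 uM dye, quantifies aggregates formed when 20 uM heparin acts on human tau K18 P301L for 6 hr at 37 C.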
Tau fibril FP = blocks human tau fibril formation measured by polarization; P10636; K18 P301L tau heparin fibrillization, Alexa594 FP, 6 h; Potency, µM (highest dose often 57.7 µM), actives largely listed as inhibitors; 0.39% of 280,000 active; AID 1468; also: nearly all actives have a fitted effect of over 55% in size
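K18 P301L tau (15 uM unlabeled/0.24 uM Alexa 594-labeled, final) + compound + heparin 20 uM final; 100 mM NaOAc pH 7; 6 hr 37 C; ThT 30 uM final added, 1 hr RT; FP ex 555/em 632 nm.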
Tau fluor cs = counter-screen for tau fibril formation inhibitors; 0.93% of 280,000 active; tau K18 P301L Alexa594 fluorescence, heparin fibrillization; Potency, µM (series often up to 57.7 µM); AID 1463; also: nearly all actives have a fitted effect of over 55% in size
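Human tau K18 P301L (15 uM unlabeled, 0.24 uM Alexa 594-labeled) in 100 mM sodium acetate pH 7 with 20 uM heparin, 6 hr at 37 C. ThT 30 uM added, 1 hr ambient; Alexa 594 FP and total fluorescence read at 555/632 nm.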
Coupling enz = coupling enzyme interference in Giardia aldolase counter-screen; coupling enzyme system counterscreen, AmpLite Red fluorescence; activity change, negative = inhibition, % at 58.2 µM, hits read low; 0.67% of 290,000 active; AID 2472; in the data active = activity change below about -30%
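First, compound is pin-transferred into glyceraldehyde-3-phosphate coupling-enzyme reagent at 57.5 uM final and held 10 min at RT. Next, substrate, coupling system and AmpLite Red are added. After 20 min RT, fluorescence (525/598 nm) is read.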
KDM4E inh = inhibitors of human JMJD2E histone demethylase; B2RXH2; JMJD2E catalytic domain, FDH-coupled NADH fluorescence (FDH is formaldehyde dehydrogenase); Potency, µM (series often up to 57.1 µM), most hits filed as inhibitors; 1.6% of 230,000 active; AID 2147; active = well fitted inhibition curve with a large enough effect, not every such curve was filed as active; inconclusive = small, poorly fitted or top-dose-only effect, or another doubt; inactive = no such curve, though single readings can be large or run the other way; also: nearly all actives have a fitted effect of over 50% in size
Target sequence (B2RXH2 1-337 limits assumed): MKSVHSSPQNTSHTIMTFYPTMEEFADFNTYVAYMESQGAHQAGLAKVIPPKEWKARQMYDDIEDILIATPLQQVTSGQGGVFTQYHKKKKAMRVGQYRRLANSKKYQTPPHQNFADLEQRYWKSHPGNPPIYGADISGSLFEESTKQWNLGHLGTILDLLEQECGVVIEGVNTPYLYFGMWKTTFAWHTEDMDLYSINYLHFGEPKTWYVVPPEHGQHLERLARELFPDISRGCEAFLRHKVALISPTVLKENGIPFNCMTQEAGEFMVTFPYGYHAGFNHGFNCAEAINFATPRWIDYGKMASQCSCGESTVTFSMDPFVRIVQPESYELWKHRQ
Each line names hits and unclear results; the compound was inactive in the other large screens; ! = a repeat was not active; [ ] = another dose, or the depositor's remark. Unless noted, calls follow the shape of the dose curve; as a rule, active = well fitted curve in the direction sought with a large enough effect; inconclusive = small, poorly fitted or top-dose-only effect, or another doubt; inactive = no such curve, though single readings can be large; an effect the other way counts as inactive or inconclusive.

C=CCC1C=CC(OC(=O)OCC)C(COC(=O)OCC)O1 (stereo unspecified)	none (no result: KDM4E inh)
CCC(C)C(=O)Nc1nc(C)c(-c2csc(Nc3ccccc3OC)n2)s1 (stereo unspecified)	Tau fibril ThT inconclusive, Tau fluor cs 13µM[quencher]
CCOc1ccc(N2CSC3=C(C#N)C(c4ccco4)CC(=O)N3C2)cc1 (stereo unspecified)	Tau fibril ThT 14µM, Tau fibril FP inconclusive, Tau fluor cs inconclusive, KDM4E inh inconclusive
CCOC(=O)c1ccc(NC(=O)C2COc3ccccc3O2)cc1 (stereo unspecified)	none (no result: Tau fibril ThT, Tau fibril FP, Tau fluor cs, KDM4E inh)
CSCC[C@H](NC(=O)[C@H](CCC(N)=O)NC(=O)[C@H](CCCCN)NC(=O)[C@H](CCCNC(=N)N)NC(=O)[C@H](Cc1ccc(O)cc1)NC(=O)[C@H](CCCNC(=N)N)NC(=O)[C@H](CO)NC(=O)[C@H](Cc1ccc(O)cc1)NC(=O)[C@H](CO)NC(=O)[C@H](CC(=O)O)NC(=O)[C@@H](NC(=O)[C@@H](N)Cc1ccccc1)[C@@H](C)O)C(=O)N[C@@H](C)C(=O)N[C@H](C(=O)N[C@@H](CCCCN)C(=O)N[C@@H](CCCCN)C(=O)N[C@@H](Cc1ccc(O)cc1)C(=O)N[C@@H](CC(C)C)C(=O)N[C@@H](C)C(=O)N[C@@H](C)C(=O)N[C@H](C(=O)N[C@@H](CC(C)C)C(=O)NCC(=O)N[C@@H](CCCCN)C(=O)N[C@@H](CCCNC(=N)N)C(=O)N[C@@H](Cc1ccc(O)cc1)C(=O)N[C@@H](CCCCN)C(=O)N[C@@H](CCC(N)=O)C(=O)N[C@@H](CCCNC(=N)N)C(=O)N[C@H](C(=O)N[C@@H](CCCCN)C(=O)N[C@@H](CC(N)=O)C(=O)N[C@@H](CCCCN)C(N)=O)C(C)C)C(C)C)C(C)C	none (no result: Tau fibril ThT, Tau fibril FP, Tau fluor cs, KDM4E inh)
CCOC(=O)C1=C(C)Nc2sc(C(=O)c3ccc(OC)cc3)c(N)c2C1c1ccc(C(=O)OC)cc1 (stereo unspecified)	Tau fluor cs 5µM[quencher]
Oc1nc(Nc2cccc(Cl)c2)sc1/C=C1\C=Nc2ccccc21	Tau fibril ThT 6.3µM, Tau fibril FP inconclusive, Tau fluor cs 5µM[quencher]
Cc1ncoc1C(=O)Nc1ncc([N+](=O)[O-])s1	Tau fibril ThT 25.1µM, Tau fibril FP inconclusive
CS(=O)(=O)c1ccc2c(c1)sc1nc(=O)c(/C=C3/C=CC(=O)C(O)=C3)c(N)n12	Tau fibril ThT 4µM, Tau fluor cs inconclusive, KDM4E inh 3.2µM
COc1ccc(CN2CCC(N(CCc3ccccc3)Cc3ccccc3)CC2)c(OC)c1	KDM4E inh 28µM
Cc1nc2ccc(N=NC3=C(O)CC(C)(C)CC3=O)cc2s1	Tau fibril ThT inconclusive
CN(C)CCNc1nc2sc3c(c2c(=O)n1CCc1ccccc1)CCCCC3	Tau fibril ThT inconclusive, Tau fibril FP inconclusive, Tau fluor cs 13µM[quencher]
CN1C(=O)/C(=C2\SC(N)=NC2=O)c2ccccc21	Tau fibril ThT inconclusive
COc1ccc2c(c1)cc(CNc1ccc(OC)c(OC)c1)c(=O)n2CC(=O)Nc1ccccc1C	Tau fibril ThT inconclusive, Tau fluor cs inconclusive (no result: Coupling enz, KDM4E inh)
O=C1CCCC2=C1C(c1ccc(Cl)cc1)C1C(=O)c3ccccc3C1=N2 (stereo unspecified)	Tau fibril ThT 15.8µM, Tau fluor cs 22.4µM[quencher]
O=C(CSCc1nc2ccccc2[nH]1)Nc1ccc2ccccc2c1	Tau fibril ThT 22µM, Tau fibril FP inconclusive, Tau fluor cs inconclusive, KDM4E inh inconclusive
CN1CCc2nc(SCC(=O)Nc3cccc(F)c3)c(C#N)c(-c3cccs3)c2C1	Tau fibril ThT 14.1µM, Tau fluor cs 15.8µM[quencher], KDM4E inh inconclusive
O=C(Nc1cccc(Cl)c1)c1ccc2nc(Cc3ccccc3)oc2c1	Tau fibril FP inconclusive, Tau fluor cs inconclusive (no result: Coupling enz, KDM4E inh)
CCC(C)C(NC(=O)OC(C)(C)C)C(=O)NC1COC2CC(n3ccc(NC(C)=O)nc3=O)OC12 (stereo unspecified)	none (no result: Tau fibril ThT, Tau fibril FP, Tau fluor cs, KDM4E inh)
CCCCCCCCCCCCCCCCn1cc[n+](Cc2ccccc2)c1C	none (no result: Tau fibril ThT, Tau fibril FP, Tau fluor cs, KDM4E inh)
Cc1ccc(CSc2cn(CC(=O)N3CCCCCC3)c3ccccc23)cc1	Tau fibril ThT inconclusive (no result: Coupling enz, KDM4E inh)
CC1CCC(C(=O)NC(C(=O)OCC(=O)c2ccccc2)C(C)C)CC1 (stereo unspecified)	none (no result: Coupling enz, KDM4E inh)
COc1ccc(/C=N/NC(=O)CCn2c3ccccc3c3ccccc32)cc1O	Tau fibril ThT inconclusive, Tau fluor cs 18µM[quencher]
C=C1N(C)c2cc([N+](=O)[O-])c(N)cc2C1(C)C	Coupling enz -41
CC(C)CCCC(C)CCCC(C)CCCC(C)C(=O)O (stereo unspecified)	none (no result: Tau fibril ThT, Tau fibril FP, Tau fluor cs, KDM4E inh)
COc1ccc(NCc2cc3cc4c(cc3n(CC(=O)Nc3ccc(C)c(C)c3)c2=O)OCO4)cc1	Tau fibril FP inconclusive, Tau fluor cs inconclusive (no result: Coupling enz, KDM4E inh)
CSc1ccc(C2c3c(-c4ccccc4O)n[nH]c3C(=O)N2Cc2ccncc2)cc1 (stereo unspecified)	Tau fluor cs inconclusive (no result: Coupling enz, KDM4E inh)
CC(=O)c1cccc(Nc2ccc3cc(S(=O)(=O)N4CCCC4)ccc3n2)c1	Tau fibril FP inconclusive, Tau fluor cs inconclusive (no result: Coupling enz, KDM4E inh)
Cc1cccn2c(=O)c3cc(C(=O)NCc4ccccc4)c(=N)n(CCOCCO)c3nc12	none (no result: Coupling enz, KDM4E inh)
O=C(CCN1CCN(C(c2ccccc2)c2ccccc2)CC1)N/N=C/c1ccc(O)cc1O	Tau fibril FP inconclusive, Tau fluor cs 16µM[quencher], KDM4E inh inconclusive
CC(C)c1nc2ccc(C(=O)NCCCN3CCN(c4ccccc4F)CC3)cc2o1	none (no result: Coupling enz, KDM4E inh)
COC(=O)CC1(c2cccc3ccccc23)C(=O)c2ccccc2C1=O	Tau fibril ThT 15.8µM, Tau fluor cs inconclusive
Cc1ccc(Cl)cc1NC(=O)c1oc2ccc(S(=O)(=O)N(C)C3CCCCC3)cc2c1C	none (no result: Coupling enz, KDM4E inh)
Cc1cccc(CCNC(=O)c2sc3nc4n(c(=O)c3c2C)CCCC4)c1	Tau fibril ThT inconclusive (no result: Coupling enz, KDM4E inh)
COc1ccc(-c2nc3nc(C)cc(Nc4ccc(C(C)=O)cc4)n3n2)cc1	none (no result: Coupling enz, KDM4E inh)
COc1ccc(CNC(=O)c2ccc(CSc3nc4ccncc4n3Cc3ccccc3F)cc2)cc1	none (no result: Coupling enz, KDM4E inh)
COc1ccc2c(c1)C(=O)[C@@H](OC(=O)NS(=O)(=O)c1ccc(F)cc1)[C@H](c1ccc(OC)c(Br)c1)O2	none
COCCCNC(=O)c1ccc(-n2c(-c3ccccc3)cc3c2CCC(C)C3)cc1 (stereo unspecified)	Tau fibril FP 12.6µM (no result: Coupling enz, KDM4E inh)
CC(=O)NN1C(=O)c2ccc3c4c(ccc(c24)C1=O)C(=O)N(NC(C)=O)C3=O	Coupling enz -32 (no result: Tau fibril ThT, Tau fibril FP, Tau fluor cs, KDM4E inh)
COC(=O)CCc1sc(Nc2ccc(OC)cc2)nc1-c1ccc(OC)cc1	Tau fibril ThT inconclusive, Tau fluor cs 18µM[quencher] (no result: Coupling enz, KDM4E inh)
COc1cccc(/C=C2/SC(=S)N(CC(=O)Nc3nnc(C)s3)C2=O)c1	Tau fibril ThT 1.3µM, Tau fibril FP inconclusive, Tau fluor cs inconclusive
O=C(CSc1cn(CC(=O)N2CCCCC2)c2ccccc12)NCc1ccccc1	none (no result: Coupling enz, KDM4E inh)
CC(C)(Oc1ccc(Br)cc1)C(=O)Nc1cc(-c2nc3ccccc3[nH]2)ccc1Cl	Tau fibril FP 16µM, Tau fluor cs inconclusive (no result: Coupling enz, KDM4E inh)
COC(=O)Cc1cc(=O)n2[nH]c(C(F)(F)F)nc2n1	Coupling enz -34, KDM4E inh inconclusive
O=C(/C=C/c1ccc(O)cc1)c1ccccc1O	Tau fibril ThT 18µM, Tau fluor cs inconclusive, KDM4E inh inconclusive
COc1ccccc1N1C(=N)S/C(=C\c2ccc(-c3ccccc3C(=O)O)o2)C1=O	Tau fibril ThT inconclusive
O=C(O)c1ccccc1N/N=C/c1c(Sc2nnnn2-c2ccccc2)nc2ccccn2c1=O	Tau fibril ThT 7.9µM, Tau fluor cs inconclusive
CS(=O)(=O)c1cc([N+](=O)[O-])c(Sc2nc3ccccc3[nH]2)c([N+](=O)[O-])c1	Coupling enz -41
COc1cc(/C=N/NC(=O)C(=O)/C=C2\NC3(CCCC3)Cc3ccccc32)ccc1O	Tau fibril ThT inconclusive, Tau fibril FP inconclusive, Tau fluor cs inconclusive
CCCCN1C(=O)/C(=C(/C#N)C(=O)N2CCCC2)c2ccccc21	Tau fibril ThT inconclusive
COc1ccc(C2C(=O)N(C3CCCCC3)CC(=O)N2CCc2ccc(C)cc2)cc1OC (stereo unspecified)	none (no result: Coupling enz, KDM4E inh)
